Calls of active or inactive are those of the source. Calls come from the whole dose curve.
experiment: Immunofluorescence assay for KAP-1 phosphorylation on Ser824 for Identifying a Potential Treatment of Ataxia-Telangiectasia: SAR for Probe; conditions: F2112 A-T fibroblasts, pKAP-1 S824 immunofluorescence
Source text: NIH Chemical Genomics Center [NCGC] NIH Molecular Libraries Probe Centers Network [MLPCN] MLPCN Grant: MH089030-01 Assay Submitter (PI): Wei Zheng and Yosef Shiloh Ataxia-telangiectasia (A-T) is a devastating and progressive disease for which, there is no cure. Although A-T is a multisystem disease, it is stereotyped characterized by its neurological symptoms such as truncal ataxia, due to cerebellar cortical degeneration of the Purkinje and granule cells. Other symptoms of A-T are telangiectasias (dilated blood vessels), primary immunodeficiency, marked sensitivity to ionizing radiation (IR), chromosomal instability and predisposition to cancer. The underlying genetic cause of A-T is null mutations in the ATM (A-T mutated) gene. ATM is a nuclear serine/threonine kinase that functions as a master regulator of the cellular responses to double strand breaks (DSBs) in the DNA. Upon activation by DSBs, ATM phosphorylates a plethora of downstream targets, including KAP-1 on […]. KAP-1 phosphorylation occurs shortly in response to DSBs and mediates global chromatin relaxation, which facilitates DSB repair. To screen for small molecules that will compensate for the loss of ATM in cells derived from A-T patients, we monitored KAP-1 phosphorylation as a readout for ATM-like activity using an AlphaLISA assay.
qHTS Assay Protocol: 1. […] Plates are the read on InCell.

| SMILES | Potency |
| --- | --- |
| CC(=O)c1c(O)c(C)c(O)c(Cc2c(O)c3c(c(C(=O)/C=C/c4ccccc4)c2O)OC(C)(C)C=C3)c1O | 10 µM (active) |
